In PubChem BioAssay (NCI):
About 83,000 compounds went through this panel and 20% of them were active in at least one assay; those are over-represented in the sample as a whole.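 Compound tested at a single concentration for 48 hours in 96-well plates; a percent growth value below 10 was scored as active.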 The source made the active and inactive calls.

Assays:
Experiment in all cases: NCI-60 one-dose screen, 48 h (100 = growth as untreated, 0 = no growth, -100 = all killed)
RPMI-8226 leukemia = conditions: 10 µM unless noted
OVCAR-8 ovarian = conditions: 10 µM unless noted
OVCAR-5 ovarian = conditions: 10 µM unless noted
OVCAR-4 ovarian = conditions: 10 µM unless noted
SK-OV-3 ovarian = conditions: 10 µM unless noted
IGROV1 ovarian = conditions: 10 µM unless noted
OVCAR-3 ovarian = conditions: 10 µM unless noted
HS 578T breast = conditions: 10 µM unless noted
NCI/ADR-RES ovarian = conditions: 10 µM unless noted
T-47D breast = conditions: 10 µM unless noted
BT-549 breast = conditions: 10 µM unless noted
MDA-MB-435 melanoma = conditions: 10 µM unless noted
SW-620 colon = conditions: 10 µM unless noted
MCF7 breast = conditions: 10 µM
HCT-116 colon = conditions: 10 µM unless noted
HCC-2998 colon = conditions: 10 µM unless noted
KM12 colon = conditions: 10 µM unless noted

Measured: growth

CCN1C(=O)N(CC)C2C1NC(=S)N2/N=C/C=C/c1ccccc1OC (stereo unspecified)
inactive: RPMI-8226 leukemia 16.5% | OVCAR-8 ovarian 14.8% | OVCAR-5 ovarian 45.2% | OVCAR-4 ovarian 53.5% | SK-OV-3 ovarian 33.7% | IGROV1 ovarian 31.2% | OVCAR-3 ovarian 16.6% | HS 578T breast 40.3% | T-47D breast 65.9% | SW-620 colon 23.6% | MCF7 breast 17.8% | HCC-2998 colon 12.4% | KM12 colon 15.6%
active: NCI/ADR-RES ovarian 6.29% | BT-549 breast -5.67% | MDA-MB-435 melanoma -20.9% | HCT-116 colon 2.3%

COc1ccc(Cn2c(Br)c3c(c2-c2cc(OC)c(OC)c(OC)c2)CCc2sc(NC(C)=O)nc2-3)cc1
active: IGROV1 ovarian 6.54% | OVCAR-3 ovarian -14.4% | MDA-MB-435 melanoma -57%
inactive: RPMI-8226 leukemia 53.5% | OVCAR-8 ovarian 60.4% | OVCAR-5 ovarian 96.8% | OVCAR-4 ovarian 49.8% | SK-OV-3 ovarian 35.5% | HS 578T breast 24.6% | NCI/ADR-RES ovarian 27.1% | T-47D breast 37.2% | BT-549 breast 74.2% | SW-620 colon 20.5% | MCF7 breast 16.3% | HCT-116 colon 40.7% | HCC-2998 colon 70.2% | KM12 colon 30.4%

CC1=C(CC(=O)c2cccc([N+](=O)[O-])c2)C(=O)c2ccccc2C1=O
active: RPMI-8226 leukemia -7.18% | OVCAR-8 ovarian 9.43% | OVCAR-4 ovarian -89.2% | IGROV1 ovarian -61.1% | OVCAR-3 ovarian -94% | HS 578T breast -20.6% | T-47D breast -10.2% | BT-549 breast 2.6% | MDA-MB-435 melanoma -56.1% | SW-620 colon -41.2% | MCF7 breast 7.59% | HCT-116 colon 9.03% | KM12 colon 7.77%
inactive: OVCAR-5 ovarian 37.5% | SK-OV-3 ovarian 30.5% | NCI/ADR-RES ovarian 30.9% | HCC-2998 colon 96.9%

O=C(Nc1ccc(C23CC4CC(CC(c5ccccc5)(C4)C2)C3)cc1)c1cccs1
inactive: RPMI-8226 leukemia 41.1% | OVCAR-8 ovarian 57.5% | OVCAR-5 ovarian 100% | OVCAR-4 ovarian 58% | SK-OV-3 ovarian 99.3% | IGROV1 ovarian 92.8% | OVCAR-3 ovarian 71.1% | HS 578T breast 92.7% | NCI/ADR-RES ovarian 58% | T-47D breast 49.2% | BT-549 breast 68.9% | MDA-MB-435 melanoma 44.9% | SW-620 colon 82% | MCF7 breast 67.3% | HCT-116 colon 60.4% | HCC-2998 colon 74.8% | KM12 colon 64.8%

O=C(NC1CCN(Cc2ccccc2)CC1)c1cc(C(=O)NC2CCN(Cc3ccccc3)CC2)cc(C(=O)NC2CCN(Cc3ccccc3)CC2)c1
active: IGROV1 ovarian -33.7%
inactive: RPMI-8226 leukemia 56.4% | OVCAR-8 ovarian 91.9% | OVCAR-5 ovarian 112% | OVCAR-4 ovarian 60.5% | SK-OV-3 ovarian 79.8% | OVCAR-3 ovarian 87% | HS 578T breast 79.6% | NCI/ADR-RES ovarian 82.1% | T-47D breast 72.5% | BT-549 breast 70.5% | MDA-MB-435 melanoma 70.4% | SW-620 colon 84.6% | MCF7 breast 57.3% | HCT-116 colon 66.1% | HCC-2998 colon 107% | KM12 colon 90.8%

FC(F)(F)c1cccc(Nc2nc3ccccc3nc2Nc2cccc(C(F)(F)F)c2)c1
inactive: OVCAR-4 ovarian 11.7% | SK-OV-3 ovarian 32% | NCI/ADR-RES ovarian 77.9%
active: RPMI-8226 leukemia -30.9% | OVCAR-8 ovarian -24.3% | OVCAR-5 ovarian 4.13% | IGROV1 ovarian -58.2% | OVCAR-3 ovarian -29.7% | HS 578T breast -4.37% | T-47D breast -61.7% | BT-549 breast 7.74% | MDA-MB-435 melanoma -71.8% | SW-620 colon -26.9% | MCF7 breast -57% | HCT-116 colon -41.7% | HCC-2998 colon -55.1% | KM12 colon -37.2%

COc1ccc(Nc2cc(C)nc(NCc3ccccc3)n2)cc1
inactive: OVCAR-8 ovarian 24.1% | OVCAR-5 ovarian 62% | OVCAR-4 ovarian 46.7% | SK-OV-3 ovarian 92.5% | IGROV1 ovarian 37.5% | HS 578T breast 60.5% | NCI/ADR-RES ovarian 77.8% | T-47D breast 63% | BT-549 breast 97.6% | MDA-MB-435 melanoma 18.5% | SW-620 colon 15% | MCF7 breast 11.1% | HCT-116 colon 15.4% | HCC-2998 colon 21.2%
active: RPMI-8226 leukemia 8.08% | OVCAR-3 ovarian 6.99% | KM12 colon 5.56%

CCOC(=O)C1(Cc2ccccc2)CCN(Cc2cccc(OC)c2O)CC1
inactive: OVCAR-5 ovarian 42.4% | OVCAR-4 ovarian 17.2% | SK-OV-3 ovarian 17.5% | OVCAR-3 ovarian 22.8% | HS 578T breast 28.6% | T-47D breast 17.2% | BT-549 breast 50.4% | MDA-MB-435 melanoma 20.1% | SW-620 colon 20.9% | MCF7 breast 13.9% | HCT-116 colon 21% | HCC-2998 colon 11.9% | KM12 colon 22.2%
active: RPMI-8226 leukemia 9.49% | OVCAR-8 ovarian 3.17% | IGROV1 ovarian -8.64% | NCI/ADR-RES ovarian 6.98%

O=NN(C(=O)NC1CCC(C(=O)O)CC1)C1CCC(C(=O)O)CC1 (stereo unspecified)
inactive: RPMI-8226 leukemia 81.8% | OVCAR-8 ovarian 99.7% | OVCAR-5 ovarian 97.4% | OVCAR-4 ovarian 95.8% | SK-OV-3 ovarian 114% | IGROV1 ovarian 107% | OVCAR-3 ovarian 113% | HS 578T breast 107% | NCI/ADR-RES ovarian 108% | T-47D breast 103% | BT-549 breast 125% | MDA-MB-435 melanoma 106% | SW-620 colon 105% | MCF7 breast 93% | HCT-116 colon 104% | HCC-2998 colon 104% | KM12 colon 108%

Cc1cc(Br)c(N)c(Br)c1
inactive: RPMI-8226 leukemia 99.5% | OVCAR-8 ovarian 101% | OVCAR-5 ovarian 100% | OVCAR-4 ovarian 94.9% | SK-OV-3 ovarian 83.3% | IGROV1 ovarian 110% | OVCAR-3 ovarian 108% | HS 578T breast 109% | NCI/ADR-RES ovarian 98% | T-47D breast 92.5% | BT-549 breast 94.9% | MDA-MB-435 melanoma 97.4% | SW-620 colon 101% | MCF7 breast 92.3% | HCT-116 colon 82.8% | HCC-2998 colon 90.6% | KM12 colon 104%

COc1c(B(O)O)cccc1-c1nc2ccc3n[nH]c(F)c3c2c2c1CCCC2
inactive: RPMI-8226 leukemia 42.3% | OVCAR-8 ovarian 72% | OVCAR-5 ovarian 105% | OVCAR-4 ovarian 96% | SK-OV-3 ovarian 79% | IGROV1 ovarian 80% | OVCAR-3 ovarian 91% | HS 578T breast 43.9% | NCI/ADR-RES ovarian 79.6% | T-47D breast 106% | MDA-MB-435 melanoma 88.3% | SW-620 colon 59.7% | MCF7 breast 61.5% | HCT-116 colon 43.9% | HCC-2998 colon 116% | KM12 colon 40.7%
active: BT-549 breast 5.08%

NC(CCl)=NCCC[C@H](N)C(=O)O
inactive: RPMI-8226 leukemia 99.6% | OVCAR-8 ovarian 99.5% | OVCAR-5 ovarian 105% | OVCAR-4 ovarian 93% | SK-OV-3 ovarian 105% | IGROV1 ovarian 116% | OVCAR-3 ovarian 117% | HS 578T breast 99.3% | NCI/ADR-RES ovarian 101% | T-47D breast 98.2% | BT-549 breast 129% | MDA-MB-435 melanoma 100% | SW-620 colon 100% | MCF7 breast 84.8% | HCT-116 colon 99% | HCC-2998 colon 99.9% | KM12 colon 106%

COc1ccc(CN2CCCC(C(=O)c3ccc(C(F)(F)F)cc3)C2)c(O)c1 (stereo unspecified)
inactive: RPMI-8226 leukemia 11.8% | OVCAR-8 ovarian 17% | OVCAR-5 ovarian 55% | OVCAR-4 ovarian 45.4% | SK-OV-3 ovarian 26.1% | IGROV1 ovarian 47.5% | HS 578T breast 25.8% | T-47D breast 26.1% | BT-549 breast 25.7% | SW-620 colon 13.4% | MCF7 breast 10.9% | HCT-116 colon 15.9% | HCC-2998 colon 31.8% | KM12 colon 18.5%
active: OVCAR-3 ovarian 7.49% | NCI/ADR-RES ovarian 9.17% | MDA-MB-435 melanoma -48.9%

COc1ccc(-c2cc(=O)c3c(OC)c4ccoc4c(/C=C/C=O)c3o2)cc1
inactive: OVCAR-8 ovarian 28.5% | OVCAR-5 ovarian 77.1% | OVCAR-4 ovarian 37.2% | SK-OV-3 ovarian 84% | IGROV1 ovarian 72.7% | OVCAR-3 ovarian 18.3% | HS 578T breast 39.2% | NCI/ADR-RES ovarian 33.5% | MDA-MB-435 melanoma 21.5% | SW-620 colon 19.6% | MCF7 breast 17.3% | HCC-2998 colon 92.3% | KM12 colon 80%
active: RPMI-8226 leukemia 0.179% | T-47D breast 1.64% | BT-549 breast -22.9% | HCT-116 colon -73%

CCN1C(=O)N(CC)C2C1NN=c1s/c(=C3\C(=O)N(C(C)C)c4ccccc43)c(=O)n12 (stereo unspecified)
inactive: OVCAR-8 ovarian 12.6% | OVCAR-5 ovarian 54.2% | OVCAR-4 ovarian 58.1% | SK-OV-3 ovarian 29.7% | IGROV1 ovarian 36.5% | HS 578T breast 36.7% | T-47D breast 68.1% | SW-620 colon 27.1% | MCF7 breast 20.5% | HCT-116 colon 10.1% | HCC-2998 colon 20.3% | KM12 colon 15.3%
active: RPMI-8226 leukemia 7.53% | OVCAR-3 ovarian 5.56% | NCI/ADR-RES ovarian 7.06% | BT-549 breast 6.02% | MDA-MB-435 melanoma -12.1%

CC/C(=C(\CC)c1ccc(OCC[N+](C)(C)C)cc1)c1ccc(OC)cc1
inactive: RPMI-8226 leukemia 31.1% | OVCAR-8 ovarian 53% | OVCAR-5 ovarian 102% | OVCAR-4 ovarian 68.5% | SK-OV-3 ovarian 86.9% | IGROV1 ovarian 68.8% | OVCAR-3 ovarian 51.3% | HS 578T breast 72.3% | NCI/ADR-RES ovarian 107% | T-47D breast 59% | BT-549 breast 74.5% | MDA-MB-435 melanoma 86% | SW-620 colon 68.5% | MCF7 breast 89% | HCT-116 colon 48.9% | HCC-2998 colon 47.9% | KM12 colon 51.3%

Brc1ccc(Nc2nc3ccccc3nc2Nc2ccc(Br)cc2)cc1
inactive: OVCAR-4 ovarian 12.7%
active: RPMI-8226 leukemia -12.3% | OVCAR-8 ovarian -31.4% | OVCAR-5 ovarian 6.38% | SK-OV-3 ovarian -16.7% | IGROV1 ovarian 1.3% | OVCAR-3 ovarian -55.4% | HS 578T breast -1.34% | NCI/ADR-RES ovarian 5.04% | T-47D breast -4.85% | BT-549 breast -12.6% | MDA-MB-435 melanoma -60.2% | SW-620 colon -69.9% | MCF7 breast 1.16% | HCT-116 colon -86.3% | HCC-2998 colon -56.5% | KM12 colon -55.3%

COc1ccc(-c2nsc3c2NC(=O)CC3c2ccc3c(c2)OCCO3)cc1 (stereo unspecified)
active: SK-OV-3 ovarian 3.12% | OVCAR-3 ovarian -38.6% | MDA-MB-435 melanoma -46.6%
inactive: RPMI-8226 leukemia 31.5% | OVCAR-8 ovarian 35.3% | OVCAR-5 ovarian 37.5% | OVCAR-4 ovarian 36.9% | IGROV1 ovarian 49% | HS 578T breast 28.4% | NCI/ADR-RES ovarian 21% | T-47D breast 50.2% | BT-549 breast 27.8% | SW-620 colon 35.7% | MCF7 breast 24.7% | HCT-116 colon 12.7% | HCC-2998 colon 33.5% | KM12 colon 20.6%
